Data published in the supplement of paper PMC10720658.
± gives the standard deviation of the averaged measurements.

Tested on: AEK1 (Tb927.3.2440)
Test: percent reduction in TR-FRET probe signal relative to DMSO control; higher = stronger displacement of ATP-site probe (binding)
Settings: 1 µM; incubation time 1 h

| SMILES | percent reduction in TR-FRET probe signal [%] |
| --- | --- |
| Nc1nc(N)c2nc(-c3cccc(O)c3)c(-c3cccc(O)c3)nc2n1 | 19.3 ± 26 |
| CCOc1cc2ncc(C#N)c(Nc3ccc(F)c(Cl)c3)c2cc1NC(=O)/C=C/CN(C)C [Pelitinib (EKB-569)] | 4.14 ± 4.7 |
| CCn1c2ccccc2c2cc(Nc3ccnc(NCCCN4CCOCC4)n3)ccc21 | -8.54 ± 5.5 |
| CCN(CCO)CCCOc1ccc2c(Nc3cc(CC(=O)Nc4cccc(F)c4)n[nH]3)ncnc2c1 [Barasertib (AZD1152-HQPA)] | -5.79 ± 4.7 |
| C=CC(=O)Nc1cccc(Nc2nc(Nc3ccc(OCCOC)cc3)ncc2F)c1 | -0.667 ± 7.7 |
| CC(O)C(=O)O.CC(O)C(=O)O.CN1CCN(c2ccc3nc(-c4c(N)c5c(F)cccc5[nH]c4=O)[nH]c3c2)CC1 [Dovitinib (TKI-258) Dilactic Acid] | 10.5 ± 12 |
| CNC(=O)c1cc(Oc2ccc(NC(=O)Nc3ccc(Cl)c(C(F)(F)F)c3)c(F)c2)ccn1 [Regorafenib (BAY 73-4506)] | 11.5 ± 5.7 |
| Cc1cn(-c2cc(NC(=O)c3ccc(C)c(Nc4nccc(-c5cccnc5)n4)c3)cc(C(F)(F)F)c2)cn1 [Nilotinib (AMN-107)] | 17.5 ± 28 |
| CC1=C(C(=O)Nc2cc3cn[nH]c3cc2F)C(c2ccc(C(F)(F)F)cc2)CC(=O)N1 (stereo not drawn) | -2.47 ± 11 |
| CNC(=O)c1c(F)cccc1Nc1nc(Nc2cc3c(cc2OC)CCN3C(=O)CN(C)C)nc2[nH]ccc12 | -0.577 ± 11 |
| Cn1cnc2c(F)c(Nc3ccc(Br)cc3Cl)c(C(=O)NOCCO)cc21 [Selumetinib (AZD6244)] | 11.4 ± 34 |
| COc1ccc2c(Oc3ccc(NC(=O)c4c(C)n(CC(C)(C)O)n(-c5ccccc5)c4=O)nc3)ccnc2c1 | 0.253 ± 6.4 |
| O=C(c1cccc(Cl)c1F)N1CCN(Cc2cccc(Nc3nccs3)n2)CC1 | 6.09 ± 13 |
| Cc1nc(Nc2cnn(C3CCNCC3)c2)nc2c1N(C)C(=O)c1cc3ccccc3cc1N2C | -10.5 ± 7.1 |
| NC1(C(=O)N[C@@H](CCO)c2ccc(Cl)cc2)CCN(c2ncnc3[nH]ccc23)CC1 | 3.79 ± 1.4 |
| COC(=O)Nc1ccc(-c2nc(N3CCOCC3)c3cnn(C4CCN(C(=O)OC)CC4)c3n2)cc1 | -6.41 ± 11 |
| COC(=O)c1ccc2c(c1)NC(=O)/C2=C(\Nc1ccc(N(C)C(=O)CN2CCN(C)CC2)cc1)c1ccccc1 [Nintedanib (BIBF 1120)] | 9.58 ± 14 |
| CNc1nc(-c2ccc3c(N)n[nH]c3c2)cc(N2C[C@@H](C(=O)NC3CCCCC3)CC[C@H]2C)n1 | 14.7 ± 20 |
| C[C@@H]1CN(CC(=O)Nc2ccc3c(c2)Cc2cccc(-c4cc(=O)cc(N5CCOCC5)o4)c2S3)C[C@H](C)O1 | -2.9 ± 6.6 |

| SMILES | percent reduction in TR-FRET probe signal [%] |
| --- | --- |
| C=CC(=O)N1CCCC(n2c(=O)n(-c3ccc(Oc4ccccc4)cc3)c3c(N)ncnc32)C1 (stereo not drawn) [ONO-4059 analogue] | 4.33 ± 16 |
| O=C(Nc1ccc(-c2ccnc(Nc3ccc(N4CCOCC4)cc3)n2)cc1)[C@@H]1CCCN1 | 6.52 ± 10 |
| CC(C)Nc1cc(-c2c[nH]c(C(=O)N[C@H](CO)c3cccc(Cl)c3)c2)c(Cl)cn1 | 0.153 ± 2.1 |
| CN(C)CCOc1ccc(-c2nc(-c3ccncc3)c(-c3ccc4c(c3)CC/C4=N\O)[nH]2)cc1 | 3.05 ± 12 |
| Cc1ccccc1-n1c(Cn2nc(-c3cccc(O)c3)c3c(N)ncnc32)nc2cccc(C)c2c1=O | 1.94 ± 11 |
| Nc1nc(N)c(N=O)c(OCC2CCCCC2)n1 | -2.92 ± 9 |
| NCC(=O)Nc1ccc(-n2nc(C(F)(F)F)cc2-c2ccc3c(ccc4ccccc43)c2)cc1 | -2.82 ± 7.5 |
| Cc1cc(Nc2cc(CN3CCOCC3)c3nc(C)c(Cc4ccc(Cl)cc4F)n3n2)n[nH]1 | 49 ± 10 |
| COc1cc2c(c(OC)c1OC)-c1c(cc3c(c1OC)OCO3)C[C@@H](C)[C@@H](C)C2 [Schisandrin B (Sch B)] | 13.6 ± 28 |
| CN1CC[C@@H](c2c(O)cc(O)c3c(=O)cc(-c4ccccc4Cl)oc23)[C@@H]1CO.Cl | 4 ± 2.6 |
| CC(C)CC(NC(=O)C(Cc1ccccc1)NC(=O)C(CCC(N)=O)NC(=O)C(Cc1ccc(O)cc1)NC(=O)C(C)NC(=O)CNC(=O)C(CCCCN)NC(=O)C(Cc1c[nH]c2ccccc12)NC(=O)C(NC(=O)C(Cc1c[nH]c2ccccc12)NC(=O)C(CCCCN)NC(=O)CNC(=O)C(CC(N)=O)NC(=O)C(CCC(=O)O)NC(=O)C(Cc1c[nH]c2ccccc12)NC(=O)C(NC(=O)C(Cc1c[nH]c2ccccc12)NC(=O)C(CO)NC(=O)CNC(=O)C1CCCN1C(=O)C(Cc1c[nH]c2ccccc12)NC(=O)C(CCC(N)=O)NC(=O)C(Cc1ccccc1)NC(=O)CNC(=O)C(N)Cc1c[nH]cn1)C(C)O)C(C)O)C(=O)NC(CCCCN)C(=O)NCC(=O)NCC(=O)NCC(=O)NCC(=O)NC(CO)C(=O)NC(CCCNC(=N)N)C(=O)NC(CCCNC(=N)N)C(=O)NC(CCCNC(=N)N)C(=O)NC(CCCNC(=N)N)C(=O)NC(CCCNC(=N)N)C(=O)NC(CCCNC(=N)N)C(=O)NC(CCCNC(=N)N)C(=O)NC(CCCNC(=N)N)C(=O)NC(CCCNC(=N)N)C(=O)O (stereo not drawn) | -15.1 ± 6.2 |
| COc1ccc(-c2ccc3c(N4CCOC[C@@H]4C)nc(N4CCOC[C@@H]4C)nc3n2)cc1CO | -7.43 ± 5.2 |
| Cn1c(=O)c(F)c(Nc2ccc(I)cc2F)c2c(=O)n(C[C@@H](O)CO)cnc21 | 10.1 ± 14 |
| CN(C)S(=O)(=O)c1ccc2c(c1)/C(=C/c1cc3c([nH]1)CCCC3)C(=O)N2 | 43.6 ± 21 |
| COc1cc(Nc2ncc3c(n2)-c2ccc(Cl)cc2C(c2c(F)cccc2OC)=NC3)ccc1C(=O)O [Alisertib (MLN8237)] | 2.08 ± 9.1 |
| CCCNC(=O)Nc1ccc(Oc2ncnc3cc(OC)c(OC)cc23)cc1Cl | -3.67 ± 12 |
| CO[C@@H](C)Cn1c(=O)n(C)c2cnc3ccc(-c4cncc(C(C)(C)O)c4)cc3c21 | 3.02 ± 4.9 |
| CCS(=O)(=O)Nc1ccc2c(c1)/C(=C(/Nc1ccc(CN3CCCCC3)cc1)c1ccccc1)C(=O)N2 [Hesperadin] | 97.4 ± 5.1 |
| CO[C@H]1C[C@@H]2CC[C@@H](C)[C@@](O)(O2)C(=O)C(=O)N2CCCC[C@H]2C(=O)O[C@H]([C@H](C)C[C@@H]2CC[C@@H](O)[C@H](OC)C2)CC(=O)[C@H](C)/C=C(\C)[C@@H](O)[C@@H](OC)C(=O)[C@H](C)C[C@H](C)/C=C/C=C/C=C/1C [Rapamycin (Sirolimus)] | -8.37 ± 4.2 |
